Each structure is given as a SMILES string.
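Note: KINOMEscan kinase panel screen.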

The first assay concerns ACVRL1. As to conditions: concentration: 1 μM, replicates: in singlicate; n = 1.
For the molecule `CCCCc1nn2ncccc2c1-c1ccnc(NC2CC2)n1` [GW684374], the “%Inh” value was 0%.
On to `COC(=O)C(NC(=O)NC1CCN(c2ccnc(Nc3ccc(F)cc3)n2)C1)c1ccccc1` (centres unmarked) [GSK1379712], for which the “%Inh” value is given as 0%.
On the same count and under the same terms, the value for `O=c1cc(N2CCOCC2)nc2n(Cc3ccccc3F)ccn12` [GSK2297428] was 0%; that for `COc1cc2ncnc(Nc3cccc(Br)c3)c2cc1OC.Cl` [GI230329] was 0%; that for `CS(=O)(=O)Cc1ccc(Nc2nccc(-c3c(-c4cccc(NC(=O)C5CCCCC5)c4)nn4ncccc34)n2)cc1` [GSK350559] was 0%.
Take `Cc1cnc(N)c(/C=C/c2cncc(C(=O)NCCc3ccc(Cl)cc3Cl)c2)c1.Cl` [GSK190937]: the “%Inh” value is reported as 0%.
Turning to `CS(=O)(=O)CCNCc1nc(-c2ccc3ncnc(Nc4ccc5c(cnn5Cc5ccccc5)c4)c3c2)cs1.Cl.Cl` [GW569716], the “%Inh” value amounted to 0%.
On the same count and under the same terms, the same measure for `CC[C@@H]1CO[C@H](C(=O)Nc2ccccc2)CN1c1cc(-c2ccc3c(N)n[nH]c3c2)nc(NC)n1` [GSK2376236]: 0%; for `CC(=O)c1c(C)c2cnc(Nc3ccc(N4CCNCC4)cn3)nc2n(C2CCCC2)c1=O`: 0%.
Take `COc1ccc(-c2coc3ccc(-c4nnc(C)o4)cc23)cc1`: the “%Inh” value is on record as 27%.
For `Cc1c(Cn2c(C)c(C)n3c(=O)cc(N4CCOCC4)nc23)cccc1C(F)(F)F` [GSK2328680], the “%Inh” value came out at 0%.
On the same count and under the same terms, the same measure for `CNc1cc(-c2ccc3c(N)n[nH]c3c2)nc(N)n1` [GSK2224810]: 0%; for `Cc1ccc(NC(=O)c2ccc(Cl)cc2)cc1-c1ccc(C(=O)Nc2ccncc2)cc1` [GSK1398467]: 0%.
On the same count and under the same terms, the value for `CCn1c(-c2ccccc2)nc2cnccc21` [SB-733416] was 10%; that for `CN1c2ccc(-c3ccc(C(N)=O)cc3)cc2-c2[nH]ncc2S1(=O)=O` was 16%; that for `CS(=O)(=O)CCNCc1nc(-c2ccc3ncnc(Nc4ccc(OCc5ccccc5)c(Cl)c4)c3c2)cs1.Cl` [GW582764] was 0%.
Same read-out and setting: the same measure for `COC(=O)c1cccc(NC(=O)NC2CCN(c3ccnc(Nc4ccc(OC)cc4)n3)C2)c1` (centres unmarked) [GSK1379746]: 0%; for `NS(=O)(=O)c1cccc(N/C=C2\C(=O)Nc3ccc(S(=O)(=O)Cc4c(Cl)cccc4Cl)cc32)c1` [GSK398099]: 0%.
With `CC(=O)c1cccc(NC(=O)NC2CCN(c3ccnc(Nc4ccc(F)cc4)n3)C2)c1` (centres unmarked) [GSK1379710], the “%Inh” value was determined as 0%.
Consider `O=C1NC(=O)C(c2ccc(Cl)cc2)=C1Nc1cccc(Cl)c1` [SB-317651], for which the “%Inh” value is listed as 16%.
Same read-out and setting: the value for `Cc1ccc(-c2nc(Nc3ccncc3)c3ccccc3n2)s1` [GSK189015] was 29%.
On the same count and under the same terms, the value for `Cn1cnc2c(N)ncnc21` [SKF-97623] was 0%.
The same measure, in the same setting: the same measure for `CNc1nc(-c2ccc3c(N)n[nH]c3c2)cc(N2C[C@@H](C(=O)NC3CCCCC3)OC[C@H]2C)n1` [GSK2375584]: 0%; for `O=C(Nc1n[nH]c2nc(-c3ccco3)c(Br)cc12)C1CCN(Cc2ccccc2)C1.O=C(O)[C@H](O)[C@@H](O)C(=O)O` (centres unmarked) [SB-742034]: 28%.
With `COc1ccc(Nc2nccc(NCCNC(=O)Nc3cc(C)ccc3C)n2)cc1` [GSK1379899], the “%Inh” value was 0%.
The same measure, in the same setting: the value for `CC(C)c1cc(-c2ccc3c(N)n[nH]c3c2)nc(N)n1` [GSK2250882] was 0%.
On the same count and under the same terms, the same measure for `O=C(Nc1n[nH]c2nc(-c3cccs3)c(Br)cc12)C1CCCC1` [SB-743341]: 9%; for `O=C1NC(=O)C(c2ccc(Cl)cc2)=C1Nc1ccc(O)cc1` [SB-340867]: 0%.
Regarding `COc1ccc(Nc2nccc(N3CCC(NC(=O)C(C)c4ccc(Cl)cc4)CC3)n2)cc1` (centres unmarked) [GSK1379812], the “%Inh” value was found to be 0%.
Still for that read-out and setting: the same measure for `CC(C)c1ccc(O)cc1Nc1ccnc2ccc(C(F)(F)F)cc12` [GW482059]: 19%.
The same measure, in the same setting: the same measure for `CCn1c(-c2c(N)noc2C)nc2cnccc21` [SB-737856]: 0%; for `COc1ccc(Nc2nccc(N3CCC(NC(=O)C(C)c4ccc(Cl)cc4)C3)n2)cc1` (centres unmarked) [GSK1379735]: 0%; for `O=c1cc(N2CCOCC2)nc2n(Cc3cccc(Cl)c3Cl)c3ccccc3n12` [GSK2299009]: 6%.
Still for that read-out and setting: the same measure for `CC(=O)c1c(C)c2cnc(Nc3ccn(C)n3)nc2n(C2CCCC2)c1=O`: 0%; for `Cc1nccc(-c2c(-c3ccc(F)cc3)ncn2CCCN2CCOCC2)n1.Cl` [SB-282975]: 19%.
Consider `COc1ccc(CSc2nnc(-c3ccc4c(c3)CCO4)o2)cc1`, for which the “%Inh” value was 0%.
The same measure, in the same setting: the same measure for `Cc1ccc(NC(=O)Nc2ccc(Cl)cc2)cc1-c1ccc(C(=O)Nc2ccncc2)cc1` [GSK1398472]: 0%.

In a further assay the test system is T1, ADCK3.
T1 construct: gene CABC1
As to conditions: concentration: 1 μM, replicates: in singlicate; n = 1.
For the molecule `CCCCc1nn2ncccc2c1-c1ccnc(NC2CC2)n1` [GW684374], the “%Inh” value stood at 61%.
Same read-out and setting: the value for `COC(=O)C(NC(=O)NC1CCN(c2ccnc(Nc3ccc(F)cc3)n2)C1)c1ccccc1` (centres unmarked) [GSK1379712] was 0%.
On to `O=c1cc(N2CCOCC2)nc2n(Cc3ccccc3F)ccn12` [GSK2297428], for which the “%Inh” value is 13%.
The same measure, in the same setting: the value for `COc1cc2ncnc(Nc3cccc(Br)c3)c2cc1OC.Cl` [GI230329] was 19%; that for `CS(=O)(=O)Cc1ccc(Nc2nccc(-c3c(-c4cccc(NC(=O)C5CCCCC5)c4)nn4ncccc34)n2)cc1` [GSK350559] was 24%; that for `Cc1cnc(N)c(/C=C/c2cncc(C(=O)NCCc3ccc(Cl)cc3Cl)c2)c1.Cl` [GSK190937] was 25%.
With `CS(=O)(=O)CCNCc1nc(-c2ccc3ncnc(Nc4ccc5c(cnn5Cc5ccccc5)c4)c3c2)cs1.Cl.Cl` [GW569716], the “%Inh” value came out at 10%.
Still for that read-out and setting: the value for `CC[C@@H]1CO[C@H](C(=O)Nc2ccccc2)CN1c1cc(-c2ccc3c(N)n[nH]c3c2)nc(NC)n1` [GSK2376236] was 27%.
Still for that read-out and setting: the same measure for `CC(=O)c1c(C)c2cnc(Nc3ccc(N4CCNCC4)cn3)nc2n(C2CCCC2)c1=O`: 0%.
Same read-out and setting: the same measure for `COc1ccc(-c2coc3ccc(-c4nnc(C)o4)cc23)cc1`: 9%; for `Cc1c(Cn2c(C)c(C)n3c(=O)cc(N4CCOCC4)nc23)cccc1C(F)(F)F` [GSK2328680]: 2%; for `CNc1cc(-c2ccc3c(N)n[nH]c3c2)nc(N)n1` [GSK2224810]: 13%.
For `Cc1ccc(NC(=O)c2ccc(Cl)cc2)cc1-c1ccc(C(=O)Nc2ccncc2)cc1` [GSK1398467], the “%Inh” value is 15%.
The same measure, in the same setting: the value for `CCn1c(-c2ccccc2)nc2cnccc21` [SB-733416] was 8%.
Same read-out and setting: the same measure for `CN1c2ccc(-c3ccc(C(N)=O)cc3)cc2-c2[nH]ncc2S1(=O)=O`: 0%.
In the case of `CS(=O)(=O)CCNCc1nc(-c2ccc3ncnc(Nc4ccc(OCc5ccccc5)c(Cl)c4)c3c2)cs1.Cl` [GW582764], the “%Inh” value worked out at 9%.
In the case of `COC(=O)c1cccc(NC(=O)NC2CCN(c3ccnc(Nc4ccc(OC)cc4)n3)C2)c1` (centres unmarked) [GSK1379746], the “%Inh” value is on record as 18%.
With `NS(=O)(=O)c1cccc(N/C=C2\C(=O)Nc3ccc(S(=O)(=O)Cc4c(Cl)cccc4Cl)cc32)c1` [GSK398099], the “%Inh” value turned out to be 1%.
The same measure, in the same setting: the same measure for `CC(=O)c1cccc(NC(=O)NC2CCN(c3ccnc(Nc4ccc(F)cc4)n3)C2)c1` (centres unmarked) [GSK1379710]: 25%; for `O=C1NC(=O)C(c2ccc(Cl)cc2)=C1Nc1cccc(Cl)c1` [SB-317651]: 17%; for `Cc1ccc(-c2nc(Nc3ccncc3)c3ccccc3n2)s1` [GSK189015]: 21%.
On the same count and under the same terms, the value for `Cn1cnc2c(N)ncnc21` [SKF-97623] was 0%; that for `CNc1nc(-c2ccc3c(N)n[nH]c3c2)cc(N2C[C@@H](C(=O)NC3CCCCC3)OC[C@H]2C)n1` [GSK2375584] was 24%.
Consider `O=C(Nc1n[nH]c2nc(-c3ccco3)c(Br)cc12)C1CCN(Cc2ccccc2)C1.O=C(O)[C@H](O)[C@@H](O)C(=O)O` (centres unmarked) [SB-742034], for which the “%Inh” value is 7%.
Still for that read-out and setting: the value for `COc1ccc(Nc2nccc(NCCNC(=O)Nc3cc(C)ccc3C)n2)cc1` [GSK1379899] was 0%; that for `CC(C)c1cc(-c2ccc3c(N)n[nH]c3c2)nc(N)n1` [GSK2250882] was 13%.
Same read-out and setting: the same measure for `O=C(Nc1n[nH]c2nc(-c3cccs3)c(Br)cc12)C1CCCC1` [SB-743341]: 7%; for `O=C1NC(=O)C(c2ccc(Cl)cc2)=C1Nc1ccc(O)cc1` [SB-340867]: 0%; for `COc1ccc(Nc2nccc(N3CCC(NC(=O)C(C)c4ccc(Cl)cc4)CC3)n2)cc1` (centres unmarked) [GSK1379812]: 25%.
Still for that read-out and setting: the same measure for `CC(C)c1ccc(O)cc1Nc1ccnc2ccc(C(F)(F)F)cc12` [GW482059]: 0%; for `CCn1c(-c2c(N)noc2C)nc2cnccc21` [SB-737856]: 23%; for `COc1ccc(Nc2nccc(N3CCC(NC(=O)C(C)c4ccc(Cl)cc4)C3)n2)cc1` (centres unmarked) [GSK1379735]: 22%.
For the molecule `O=c1cc(N2CCOCC2)nc2n(Cc3cccc(Cl)c3Cl)c3ccccc3n12` [GSK2299009], the “%Inh” value is given as 13%.
The same measure, in the same setting: the same measure for `CC(=O)c1c(C)c2cnc(Nc3ccn(C)n3)nc2n(C2CCCC2)c1=O`: 0%; for `Cc1nccc(-c2c(-c3ccc(F)cc3)ncn2CCCN2CCOCC2)n1.Cl` [SB-282975]: 37%.
The same measure, in the same setting: the same measure for `COc1ccc(CSc2nnc(-c3ccc4c(c3)CCO4)o2)cc1`: 0%; for `Cc1ccc(NC(=O)Nc2ccc(Cl)cc2)cc1-c1ccc(C(=O)Nc2ccncc2)cc1` [GSK1398472]: 22%.

The values above are taken from paper PMC5540273 (PLoS ONE, 2017).
